The record followed here is PubChem BioAssay AID540333 (Southern Research Specialized Biocontainment Screening …, 2011).

SMILES strings stand for the structures. Screen size: about 10,000 compounds; about 320 (3.2%) were called active. What follows is part of a selection rich in actives, with near analogues and random picks from the rest. A number with no mark means an inactive call. Rule as the data show it: active = CPE inhibition mostly above about 9.1% (no sharp cut-off); inactive = mostly below about 7.2%.

The nature of this experiment: antivirals protecting cells from dengue CPE – CPE readout, HTS (AID 540333). Particulars: Dengue virus CPE inhibition in host cells, at 20 µM; active compounds read high.
As for `CCCOC(=O)c1ccc(NC(=O)C(CC)CC)cc1`, the CPE inhibition result was “inactive”.

As to `Cc1ccc(Oc2nc3ccccn3c(=O)c2/C=C(\C#N)C(=O)Nc2c(C)n(C)n(-c3ccccc3)c2=O)c(C)c1`, the CPE inhibition was 0.875%.

As for `N=C(N)SCc1nc2ccccc2c(=O)n1-c1ccccc1`, the CPE inhibition result is “inactive”.

As for `CCN(CC)S(=O)(=O)c1ccc(NS(=O)(=O)c2ccc(O)c([N+](=O)[O-])c2)cc1`, the CPE inhibition was 0.085%. Next, `O=C(Nc1cccc(Cl)c1)c1ccc(Cn2cc(Cl)cn2)cc1`: “inactive”. Regarding `CC1=NN(c2ccccc2)C(=O)/C1=C/c1ccc[nH]1`, the CPE inhibition entry was “inactive”. For `COc1ccc(-n2c(CNc3ccc(C)cc3)nnc2SCc2ccccc2)cc1`, the CPE inhibition was 13.1% (active).

Consider `Cc1ccc(-c2csc3nc(SCC(N)=O)n(Cc4ccccc4)c(=O)c23)cc1`, for which the CPE inhibition was 12% (active).

`Cc1cc(C)nc(N/N=C/C2=C(N3CCOCC3)C(=C/c3ccccc3)/CC2)n1`: the CPE inhibition was 9.78% (active).

Regarding `COc1ccc(-c2cn(-c3ccccc3)c3[n+]2CCS3)cc1`, the CPE inhibition is 7.46%. Then `O=C(c1ccc(COc2ccc(Cl)cc2)o1)N1N=C(C(F)F)CC1(O)C(F)F` (stereo unspecified), with 3%; and `COC(=O)c1ccc(CNC(=O)COC(=O)CC23CC4CC(CC(Br)(C4)C2)C3)cc1`, with “inactive”; and `CCOc1cc2c3c(c1)C1(C(=O)N3C(C)(C)CC2C)C(C#N)=C(N)N2C(=C1C#N)Nc1ccccc12` (stereo unspecified), with 2.12%. Next, `COC(=O)C1=NN(c2cccc(C)c2)C2C(=O)N(c3ccccc3OC)C(=O)C12` (stereo unspecified): 0.91%; `O=C(CSc1nc2ccccc2s1)NC1CCCc2ccccc21` (stereo unspecified): 0.775%. `Cc1ccc(-n2c(SCC(=O)Nc3ncc(Cl)cc3Cl)nc3ccccc32)cc1`: the CPE inhibition is 14.9% (active). For `CCCCCCCNC(=O)C1(CC2CC(c3cccc(Br)c3)=NO2)CCN(C(=O)Cc2ccc(F)cc2)CC1` (stereo unspecified), the CPE inhibition was 21.7% (active). For `CCN1CCCC1CN(Cc1cc2ccc(C)cc2[nH]c1=O)C(=S)Nc1ccccc1OC` (stereo unspecified), the CPE inhibition result is “inactive”.

Regarding `O=C(Nc1ccc(Cl)c([N+](=O)[O-])c1)c1ccncc1`, the CPE inhibition is 0.365%.

In the case of `Cc1ccc(S(=O)(=O)NCCC(=O)Nc2ccc(C)c(Cl)c2)cc1C`, the CPE inhibition is 12.8% (active). As to `Cc1ccc(C(C(=O)NC2CCCCC2)N(C(=O)Cc2c[nH]c3ccccc23)c2ccccc2C)o1` (stereo unspecified), the CPE inhibition was 3.84%.

For `Cc1ccc(S(=O)(=O)Nc2cc(=O)[nH]c(SCc3ccccc3Cl)n2)cc1`, the CPE inhibition entry is “inactive”.

As to `Cc1ccc(S(=O)(=O)NN=C2C3CC4CC(C3)CC2C4)cc1[N+](=O)[O-]`, the CPE inhibition was 0.27%.

For `CCOC(=O)c1ccc(-c2ccc(C3Nc4ccccc4C(=O)N3O)o2)cc1` (stereo unspecified), the CPE inhibition was 0.8%. Next, `Cc1ccc2[nH]c(=O)c(CN(Cc3cccs3)C(=S)NCc3ccco3)cc2c1`: 5.92%; `COc1ccc(CCN=C(N)NS(=O)(=O)c2ccc3ccccc3c2)cc1`: “inactive”; `Cc1c(Cl)cccc1NCC(=O)Nc1ccc(Cl)cc1F`: 4.37%. For the compound `FC(F)Oc1ccccc1NC(=S)Nc1cccc(Cl)c1Cl`, the CPE inhibition is 0.195%. In the case of `CC/C(=N\N=C1\SC(C)C(=O)N1Cc1ccco1)c1ccccc1` (stereo unspecified), the CPE inhibition is 22.7% (active). Next, `CCn1ncc(/C=C/C(=O)C2CC2)c1C`: 2.21%; `COc1ccc(COc2ccccc2C(=O)NCc2ccccc2)cc1F`: 1.67%.

Regarding `CCN(Cc1ccccc1)C(=O)C1CCN(C/C(C)=C/c2ccccc2)CC1`, the CPE inhibition entry was “inactive”. Then `CCc1ccc(OCC(=O)N2c3ccccc3CCc3ccccc32)cc1`, with 14.2% (active); and `COC(=O)CN1C(c2ccc(OC)cc2)=Nc2ccc(Cl)cc2C1c1ccccc1` (stereo unspecified), with 7.85%. As to `O=C(O)CCC(=O)Nc1ccccc1C(=O)NCc1ccccc1`, the CPE inhibition is 1.71%. Then `Cc1cccc(-n2c(Cc3ccccc3)nnc2SCc2ccc([N+](=O)[O-])cc2)c1`, with 14.3% (active); and `CCOC(=O)C1=C(Nc2ccccc2)CC(C)(O)C(C(=O)OCC)C1c1ccccc1` (stereo unspecified), with 0.14%; and `O=C(NNS(=O)(=O)c1ccc(Cl)cc1)c1ccc(S(=O)(=O)N2CCCCC2)cc1`, with “inactive”. As to `O=C(CSc1nc2ccccc2s1)Nc1cc(S(=O)(=O)N2CCOCC2)ccc1O`, the CPE inhibition result is “inactive”. Then `COc1ccc([C@@H]2[C@@H]3C(=O)N(C(C)(C)C)C(=O)[C@@H]3[C@]3(C)C(=O)N(c4ccc(C)cc4)C(=O)N23)cc1`, with “inactive”. Regarding `O=C(NCCc1nc2ccccc2[nH]1)c1ccc(Cl)c([N+](=O)[O-])c1`, the CPE inhibition is 0.05%. Then `O=C(CSc1nnc(CNC(=O)C23CC4CC(CC(C4)C2)C3)n1-c1ccccc1)Nc1ccccc1`, with 1.45%. For the compound `S=C(NCC1CCCO1)Nc1ccc(Cl)cc1` (stereo unspecified), the CPE inhibition was 0.15%. Turning to `CC(C)(C)c1ccc(S(=O)(=O)N2CCSC2)cc1`, the CPE inhibition was 0.03%.

Consider `Cc1onc(-c2c(F)cccc2Cl)c1C(=O)NC(=S)NCc1cccnc1`, for which the CPE inhibition entry is “inactive”. With `COc1ccc(C(=O)NCC(=O)OCC(=O)N2CCN(S(=O)(=O)c3ccccc3)CC2)cc1`, the CPE inhibition entry was “inactive”. For the compound `O=C1C2C(c3ccccc3)=NN(c3ccccc3)C2C(=O)N1c1ccccc1` (stereo unspecified), the CPE inhibition entry was “inactive”. Next, `O=C(NCCCN1CCOCC1)c1onc(CSc2ccccn2)c1C(=O)NCCCN1CCOCC1`: “inactive”; `Nc1cc(Cl)ccc1C(=O)OCC(=O)NC(=O)NCc1ccccc1`: 19.5% (active); `COCCCNC(=S)NC1CCCCC1`: “inactive”.

On to `O=c1nc2s/c(=C\c3ccc(-c4ccccc4[N+](=O)[O-])o3)c(=O)n2nc1-c1ccccc1`, for which the CPE inhibition entry was “inactive”. Then `O=C(NCc1nnc(SCc2ccc(C(F)(F)F)cc2)n1-c1ccccc1)C12CC3CC(CC(C3)C1)C2`, with 9.12% (active); and `CC(C)(C)[C@H]1C=C(C(=O)Nc2ccccc2)O[C@@H](OCCCCO)C1`, with “inactive”. With `Cc1cccc([C@@H]2[C@@H]3C(=O)N(Cc4ccccc4)C(=O)[C@@H]3[C@]3(CC(C)C)C(=O)N(c4cccc(Br)c4)C(=O)N23)c1`, the CPE inhibition was 1.25%.

For `Cc1cc(C)n(C(=O)c2ccc([N+](=O)[O-])cc2[N+](=O)[O-])n1`, the CPE inhibition was 0.325%.

As to `O=C(Nc1ccc(F)cc1)C(c1ccccc1)N1CCN(S(=O)(=O)c2ccc3ccccc3c2)CC1` (stereo unspecified), the CPE inhibition is 2%.

In the case of `NC(=O)CC[C@H](NC(=O)OCc1ccccc1)C(=O)OCc1ccc(Cl)cc1`, the CPE inhibition was 0.15%. As to `CC(C)(C)c1ccc(C(=O)N2CCC(=O)N(C(CO)Cc3ccccc3)CC2)cc1` (stereo unspecified), the CPE inhibition result is “inactive”. Next, `Cc1ccc(-n2c(SCC(N)=O)nc(O)cc2=O)cc1`: 1.35%. For the compound `CC(C)COP(=O)(c1ccc(N(C)C)cc1)C(Nc1ccccc1)c1ccccc1` (stereo unspecified), the CPE inhibition was 29.1% (active). For the compound `Cc1ccc(C)c(NC(=O)COC(=O)c2cccc3c2C(=O)c2ccccc2C3=O)c1`, the CPE inhibition was 0.805%. On to `O=C(OC(C(=O)Nc1cccc(C(F)(F)F)c1)c1ccccc1)C1CCCCC1` (stereo unspecified), for which the CPE inhibition is 21.9% (active). Then `COc1ccc([C@H]2CC(=O)C=C(c3cccc(OC)c3)C2)cc1`, with “inactive”. On to `CC(C)c1ccccc1NC1=CC(=O)CC(C)(C)C1`, for which the CPE inhibition was 1.06%. As for `Cn1c2ccccc2c(=O)c2c(=O)n(-c3ccccc3)c(C3CCCCC3)nc21`, the CPE inhibition was 9.13% (active). Next, `COCCCN(C(=S)Nc1c(C)cc(C)cc1C)C(C)c1ccncc1` (stereo unspecified): 0.045%; `CCCCN(C)C(=S)Nc1ccc(Oc2ccccc2)cc1`: 3.21%. Next, `Cc1csc(NC(=O)[C@@H](NC(=O)c2ccccc2)C(C)C)n1`: 0.86%; `O=C(NCc1ccccc1)C1=C[C@@H](C2CCCCC2)C[C@@H](OCCCCO)O1`: 2.12%. As to `O=C(COC(=O)Cc1ccsc1)NC(c1ccccc1)c1ccccc1`, the CPE inhibition entry was “inactive”. Next, `Cc1ccc(NC(=O)CCNC(=O)c2ccccc2Cl)cc1S(=O)(=O)N(C)C`: 0.01%; `CCOC(=O)C1=C(C)NC(=O)C1CC(=O)O` (stereo unspecified): “inactive”; `C=CCNC(=S)N/N=C/c1ccc(N(CC)Cc2ccccc2)cc1`: 28.3% (active). On to `O=C(CN1CCN(c2ccccc2)CC1)Nc1ccccc1Sc1ccccc1`, for which the CPE inhibition was 15.7% (active). Then `COc1cccc(SCc2noc(C(=O)NCCCN3CCOCC3)c2C(=O)NCCCN2CCOCC2)c1`, with 0.255%; and `COCCCN(C(=S)Nc1ccc(C)cc1Cl)C(C)c1ccncc1` (stereo unspecified), with “inactive”. `CC(Nc1cc(N2CCNCC2)ccc1[N+](=O)[O-])c1ccccc1` (stereo unspecified): the CPE inhibition was 0.87%. Next, `CCN1C(=O)[C@@H]2[C@@H](c3ccc(-c4ccc(Cl)c(Cl)c4)cc3)N3CCC[C@@]3(C(=O)OC)[C@@H]2C1=O`: 3.61%; `Cc1ccc(-n2c(SCC(=O)N3CC(=O)Nc4ccccc43)nc3ccccc3c2=O)cc1`: 2.37%.

Regarding `Cc1cc(C)cc(-n2c(SCC(=O)Nc3cccc(S(=O)(=O)NC4=NCCCCC4)c3)nc3ccccc3c2=O)c1`, the CPE inhibition is 0.54%. Regarding `O=C1C(Cc2ccc(Br)cc2)SC(=Nc2ccccc2)N1c1ccccc1` (stereo unspecified), the CPE inhibition is 12.3% (active). Next, `CCCn1c(SCC(=O)N2N=C3/C(=C/c4ccc(OC)cc4)CCCC3C2c2ccc(OC)cc2)n[nH]c1=O` (stereo unspecified): 10.2% (active); `O=C(Nc1cccc(-c2nc3ccccc3s2)c1)C1=COCCO1`: “inactive”. Turning to `CCN1C(=O)[C@H]2[C@@H](c3ccc(C)cc3)N3C(=O)N(c4ccc(OC)cc4)C(=O)[C@@]3(CC)[C@H]2C1=O`, the CPE inhibition is 0.62%. Then `COCCNC(=S)N1CCc2cc(OC)c(OC)cc2C1COc1ccc(C(C)C)cc1` (stereo unspecified), with 15.5% (active).

On to `COc1ccc([C@@H]2[C@@H]3C(=O)N(C(C)(C)C)C(=O)[C@@H]3[C@]3(C)C(=O)N(c4cccc(Cl)c4)C(=O)N23)cc1`, for which the CPE inhibition was 0.865%. On to `CCOC(=O)c1ccc(-n2c(C)ccc2C)cc1`, for which the CPE inhibition was 0.33%. Next, `Cc1ccc(S(=O)(=O)N2CCC(=O)N(CCOCc3ccccc3)CC2)cc1`: 0.27%; `CCOC(=O)c1cccc(C2=CC(=O)C[C@H](c3ccc(OC)cc3)C2)c1`: 11.8% (active); `CCCCNC(=O)c1onc(CSc2cccc(OC)c2)c1C(=O)O`: “inactive”. Then `Cc1cc(C)nc(NC(=NCCc2c[nH]c3ccccc23)NC(=O)Nc2ccc(Cl)cc2)n1`, with 4.91%.
